AmpC inh detg = blocks E. coli AmpC beta-lactamase in detergent assay | P00811 | AmpC hydrolysis of nitrocefin, absorbance 480 nm, 0.01% Triton | Potency, µM (highest dose often 114 µM), for the others: at the highest dose activity change, negative = inhibition, usual class: inhibitors | actives 0.041% (n = 370,000);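 note: potency is the fitted concentration of half-maximal effect; 0% = no-compound wells and -100% = no-enzyme wells; nearly all actives have a fitted effect of over 25% in size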
Target sequence (P00811 whole entry, looked up): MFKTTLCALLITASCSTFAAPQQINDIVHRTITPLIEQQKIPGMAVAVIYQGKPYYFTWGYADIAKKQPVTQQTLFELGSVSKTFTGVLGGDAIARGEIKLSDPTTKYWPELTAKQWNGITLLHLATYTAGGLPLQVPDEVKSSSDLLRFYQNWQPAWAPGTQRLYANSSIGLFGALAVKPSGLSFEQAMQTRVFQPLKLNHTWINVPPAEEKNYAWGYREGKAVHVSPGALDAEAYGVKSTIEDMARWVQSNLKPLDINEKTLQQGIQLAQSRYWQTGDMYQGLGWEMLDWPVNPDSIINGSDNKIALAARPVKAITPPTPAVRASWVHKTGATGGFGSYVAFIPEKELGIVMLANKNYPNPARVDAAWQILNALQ
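AmpC (5.3 nM in the dispensed reagent) in 20 mM phosphate pH 7.0 with 0.01% (detergent screen) or 0.0001% Triton X-100 was preincubated with compounds for 15 min at room temperature. Nitrocefin was then added from an 800 uM solution, and hydrolysis was followed at 480 nm.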
Shiga inhibitor = blocks Shiga toxin action in Vero cells. Vero cells, Shiga toxin protein synthesis inhibition reporter. inhibition, % at 38.7 µM. actives 9.2% (n = 290,000). AID 2315; in the data active = inhibition mostly above about 28%, no sharp cut-off; inactive = mostly below about 43%; note: 0% is about no effect
Cycloheximide cs = counter-screen for Shiga toxin inhibitors: cycloheximide protein synthesis inhibition. cell reporter, cycloheximide protein synthesis inhibition counterscreen. max response, %. actives 12% (n = 300,000); in the data active = max response mostly above about 13%, no sharp cut-off; inactive = mostly below about 14%; note: read at 38.3 µM for the half of the compounds with a filed dose; 0% is about no effect
AmpC no deterg = AmpC beta-lactamase inhibition without detergent | P00811 | actives 0.52% (n = 330,000) | AmpC nitrocefin hydrolysis, absorbance 480 nm, 0.0001% Triton | Potency, µM (titrated, usually from 57.1 µM), for the others: top-dose activity change, negative = inhibition, hits mostly inhibitors;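 note: potency is the fitted concentration of half-maximal effect; plate controls were no compound for no effect and no enzyme for full effect; nearly all actives have a fitted effect of over 20% in size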
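AmpC (5.3 nM in the dispensed reagent) in 20 mM phosphate pH 7.0 with 0.01% (detergent screen) or 0.0001% Triton X-100 was preincubated with compounds for 15 min at room temperature. Nitrocefin was then added from an 800 uM solution, and hydrolysis was followed at 480 nm.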
NS1 inh = influenza NS1 inhibition; Potency, µM (top dose mostly 46.1 µM), for inactives: at the highest dose activity, positive = more growth; actives 0.4% (n = 270,000); calls by dose curve; note: potency is the fitted concentration of half-maximal effect; actives are rising curves; nearly all actives have a fitted effect of over 50% in size
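Read-out: OD600 growth recovery of NS1-expressing budding yeast. Cells grown overnight at 30C in -URA glucose medium, washed, resuspended and diluted 1:100 in 2% galactose assay medium, pH 6.0. Same strain lacking NS1 served as positive control.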
* hit, by the source's call; ? = inconclusive; · = no result shown. Many of the other results were omitted from the sample, so hits are more common in it than they were. Unless noted, calls come from the whole dose curve; as a rule, active = well fitted curve in the direction sought with a large enough effect; inconclusive = small, poorly fitted or top-dose-only effect, or another doubt; inactive = no such curve, though single readings can be large; an effect the other way counts as inactive or inconclusive.

SMILES	AmpC inh detg	Shiga inhibitor	Cycloheximide cs	AmpC no deterg	NS1 inh
COc1ccc(NC(=O)N2CCCCCC2)cc1	-8%	50*	21*	-13%	4%
O=C(Nc1nnc(C2CC2)s1)C1COc2ccccc2O1 (configuration not stated)	4%	75	34*	-27%	·
COc1ccc2oc(=O)c(C(=O)N3CCN(c4ccccc4C)CC3)cc2c1	-3%	132*	66*	-19%	-23%
COC(=O)COc1ccccc1C(N)=O	?	-15	-7	-11%	-18%
CCCOc1ccc([N+](=O)[O-])c(N)c1	?	14	5	-27%	2%
Clc1ccccc1OCc1nc(-c2ccccn2)no1	-14%	70*	33*	-17%	-6%
CCOc1ccc(S(=O)(=O)Nc2cc(Sc3ncn[nH]3)c3oc(=O)sc3c2)cc1	-7%	-4	-2	5.6µM*	10%
O=C(Nc1cc2c(cc1C(=O)O)OCCCO2)c1ccc(C(F)(F)F)cc1	-4%	76*	44*	-23%	1%
CCCCOC(=O)Nc1ccc(N2CCCCC2)cc1	-10%	94	43*	-1%	-9%
CCCNCc1cc(Br)ccc1OCC(=O)NCCc1ccccc1	-5%	-8	-6	-8%	-6%
Cc1ccc(-n2cc3c(c2-c2ccccc2Br)c(=O)n(C)c(=O)n3C)cc1N	16%	·	·	·	·
CCN1C(=S)SC(=O)C1=C1C=C(C)N(CCO)C(C)=C1	5%	125*	71*	-1%	-12%
CCOC(=O)C(CC(=O)O)=C(c1ccccc1)c1ccccc1	-3%	1	-2	-11%	-2%
O=C(NNC(=O)C1CCCC1)c1cc([N+](=O)[O-])cc([N+](=O)[O-])c1	0%	·	·	-12%	·
Clc1ccc(-c2nnc(-c3ccco3)o2)cc1	2%	91*	42*	-5%	-17%
COc1ccc(NC(=O)C2CCCN(S(=O)(=O)c3ccc4c(c3)CCCC(=O)N4)C2)c(OC)c1 (configuration not stated)	-5%	·	·	·	·
Cc1ccc(NC(=O)N2CCc3cc(S(=O)(=O)N4CCC(C)CC4)ccc32)cc1C	25%	·	·	·	·
CCC1CN(C(=O)N2CCC(C(=O)NCc3ccco3)CC2)c2cc(C)ccc2O1 (configuration not stated)	-4%	-4	-8	87%	-4%
CCOc1ccc(/C=N/NC(=O)c2c(C)n(C)c3ccc(OC)cc23)cc1	-3%	8	-2	32µM*	24%
CCC(O)c1cc2c(cc1NC(=O)c1ccc(C)cc1)OCCO2 (configuration not stated)	-10%	34	17	-24%	-38%
Cn1cc([N+](=O)[O-])c(C(=O)Nc2nc(-c3ccc(Cl)cc3)cs2)n1	-12%	-41	17*	35%	1%
CCNc1nc(N)nc(Oc2ccc(C(=O)OC)cc2)n1	?	74*	26*	-7%	-5%
Cc1c(C(=O)Nc2cc(F)ccc2F)sc2nc3n(c(=O)c12)CCCCC3	-7%	31	36*	6%	1%
CCc1ccc(CCC(=O)Nc2nnc(C)s2)o1	-2%	-2	3	-2%	-7%
COc1ccc(C(=O)Nc2ccccc2C(=O)Nc2ccccn2)cc1	-19%	·	26*	-18%	-4%
SMILES	AmpC inh detg	Shiga inhibitor	Cycloheximide cs	AmpC no deterg	NS1 inh
Cc1occc1C(=O)Nc1ccc(Br)cc1F	1%	52*	51*	-20%	-16%
CCOC(=O)c1cnn(-c2nc(SC)nc3sc4c(c23)CCCC4)c1N	-2%	-16	-1	-35%	3%
O=C(Nc1ccc(Cl)cc1Cl)c1ccc2ncsc2c1	5%	78*	41*	0%	-6%
CCSc1nc2c(cnn2-c2ccccc2)c(=O)n1N	6%	50*	46*	-20%	-10%
CC(C)c1ccc(/C=C/C(=O)N2CCOCC2)cc1	?	28*	43*	4%	-4%
Fc1ccccc1CSc1ncnc2c1oc1ccccc12	?	-11	-9	-14%	-8%
Cc1nc2ccc(NC(=O)c3ccc(Cl)nc3)cc2s1	-3%	24	18*	-21%	-6%
Cc1ccc(/C=C/C(=O)NCCCn2ccnc2)cc1	1%	-13	-3	11%	-2%
CC1(C)Cc2c(sc(NC(=O)c3ccco3)c2C(=O)O)CO1	-11%	44	30*	-10%	-4%
CS(=O)(=O)Nc1ccccc1C(=O)c1ccccc1	-3%	-21	-2	-11%	-4%
O=C(COC(=O)c1ccc2ncsc2c1)Nc1ncc(Cl)cc1Cl	-2%	9	37*	-35%	22%
